BJeLR lethal: BJeLR cell viability loss; hit rate 0.17% among 300,000; BJeLR (HRASV12) viability, CellTiter-Glo ATP luminescence, 48 h; inhibition, % (concentration not given with the values); in the data active means inhibition above about 50%
PfHsp40 yeast: rescue of PfHsp40-mediated yeast toxicity; S. cerevisiae expressing PfHsp40, growth rescue, ATP luminescence; growth rescue, % at 12.5 µM; hit rate 0.68% among 340,000; AID 504582; in the data active means growth rescue above about 28%, passing the limit was not always enough;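 further: yeast W303a lacking pdr1 and pdr3 grown in galactose medium; growth measured after three days at 30 °C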
BH1578 lux ind: induces V. cholerae light production without autoinducers; hit rate 0.16% among 350,000; V. cholerae BH1578 lux reporter, luminescence, 6 h; activation, % at 18.7 µM; AID 588436; in the data active means activation mostly above about 9.7%, no sharp cut-off
3CLpro inhibitor: SARS-CoV 3CLpro protease inhibition; P0C6X7; recombinant SARS-CoV 3CLpro, quenched FRET peptide cleavage; inhibition, % at 6 µM; hit rate 0.14% among 290,000; in the data active means inhibition above about 12%
MazEF act: MazEF (E. coli) toxin RNase activation; P0AE70; FAM/BHQ RNA-DNA oligo cleavage fluorescence, 5 h; activation, % at 20 µM; hit rate 0.32% among 350,000; AID 504720; in the data active means activation above about 50%
Target sequence (P0AE70 whole entry, looked up): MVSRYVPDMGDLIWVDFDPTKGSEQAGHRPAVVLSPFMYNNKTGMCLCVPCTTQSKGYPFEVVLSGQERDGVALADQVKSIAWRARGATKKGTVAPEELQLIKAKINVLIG
DUSP3 inh: blocks human VHR1 dual specificity phosphatase; P51452; inhibition, % at 13.3 µM; recombinant VHR phosphatase, pNPP absorbance; hit rate 0.52% among 290,000; in the data active means inhibition above about 50%
Target sequence (P51452 whole entry, looked up): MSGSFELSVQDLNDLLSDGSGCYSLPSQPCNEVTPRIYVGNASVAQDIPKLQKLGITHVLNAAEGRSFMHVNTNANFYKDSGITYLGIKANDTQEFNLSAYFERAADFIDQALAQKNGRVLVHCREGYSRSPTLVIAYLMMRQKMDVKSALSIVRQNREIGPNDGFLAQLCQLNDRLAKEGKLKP
* hit, by the source's call; i = inactive; . = no result shown; + = active, no number. Only some compounds are listed: those with a hit (about 1.7% of all), similar ones and a draw of the others.

SMILES	BJeLR lethal	PfHsp40 yeast	BH1578 lux ind	3CLpro inhibitor	MazEF act	DUSP3 inh
Cc1ccnc(NC(c2ccsc2)c2ccc3ccc(C)nc3c2O)c1 (configuration not stated)	-10.8	249.6*	-0.3	-0.3	-24.7	15.1
Cc1ccc(/C=C2/C(=O)c3ccc(C(=O)O)cc3C2=O)o1	13.1	45.2*	-0.4	-1.9	4.2	1.9
O=C(C1CCC(=O)N(C2CCCC2)C1)N1CCN(Cc2cccc(F)c2)CC1 (configuration not stated)	0.2	0.4	i	-1.9	3.3	-14.6
CCc1ccc(OC(=O)CN2C(=O)c3ccccc3C2=O)cc1	-21.6	1.7	i	6.8	-2.5	3.5
CC(=O)NC(c1ccc(F)c(F)c1)c1nc(-c2cnc3ccccc3c2)cs1 (configuration not stated)	.	.	-0.3	.	.	.
COc1ccccc1C(=O)Nc1nc2ccccc2[nH]1	108.9*	0.8	0.4	-10.5	6.4	6.9
OCCn1c(SCCOc2ccccc2F)nc2ccccc21	-3.1	0.3	-0.2	4.0	2.5	1.2
O=C(CCCC(=O)N(CC(=O)NC1CCCCC1)c1ccccc1F)Nc1ccccn1	-8.8	-0.1	-3.1	-2.5	3.4	25.5
O=C(Nc1cccc(C(F)(F)F)c1)c1cccnc1NCCc1ccccc1	5.8	389.2*	-0.1	-1.8	-3.1	-10.1
Cc1cccc(N(C)Cc2nnc(-c3cccc(Br)c3)o2)c1	6.1	14.5	-1.4	4.4	1.1	-5.7
Cc1ccc(NC(=O)N2CCCC2C(=O)NCc2ccc3c(c2)OCO3)cc1 (configuration not stated)	-4.1	-0.4	-0.2	4.3	4.1	21.5
CC(C)[C@H](NC(=O)[C@@H]1Cc2ccccc2CN1)C(=O)NC1CCCCC1	0.0	0.1	i	1.1	1.7	-2.2
O=C(CC(NS(=O)(=O)c1ccc(Cl)cc1)c1ccco1)NCc1ccco1 (configuration not stated)	-5.6	0.9	i	-1.9	-4.1	-4.1
CCCCOc1ccc(NC(=O)Nc2nnc(C)s2)cc1	3.8	-0.8	-0.7	1.4	-3.1	57.3*
Cc1ccc(NC(=O)CSc2n[nH]c(-c3cccnc3)n2)cc1Cl	1.9	-1.0	-3.8	3.8	5.0	-7.5
COc1ccc(/C=C2/SC(=O)N(NS(=O)(=O)c3ccccc3)C2=S)cc1OC	-0.7	35.2*	i	4.5	3.2	17.1
O=C1/C(=C/C=C/c2ccco2)SC(=S)N1c1ccc(O)cc1	10.3	8.0	2.1	1.2	-15.3	15.5
Cc1ccc(OCCNC(=O)c2ccc(C)cc2)cc1	7.8	2.4	i	-5.8	-13.9	.
COc1ccc(N2CCN(C(=O)c3ccc(S(=O)(=O)N4CCOCC4)cc3)CC2)cc1	3.2	1.7	i	-1.3	-2.3	51.2*
CN(C)CCCn1c2c3ccccc3ccc2c2oc(=O)c3ccccc3c21	.	4.7	i	.	847.1*	.
CN(C)CC(C)(C)CNC(=O)C1CCN(CCCc2ccccc2)CC1	5.1	-1.2	-0.4	-3.5	-1.8	55.0*
CC(C)(C)C(=O)c1sc2nc(-c3cccs3)cc(C(F)(F)F)c2c1N	-2.2	0.3	-0.4	0.0	+	0.0
Cc1ccc2c(COC(=O)c3ccccc3Br)cc(=O)oc2c1	-5.1	-0.4	-0.2	-3.0	30.8	59.7*
Cc1cc(OCCCC(=O)NCCc2ccccn2)ccc1Cl	2.9	-0.6	-0.4	2.4	59.9*	6.7
COc1cccc(CN2CCN(C(=O)CC(C)C)CC2)c1	8.1	35.9*	.	-2.2	4.6	10.5
O=C(CCCCn1c(=O)c2ccccc2n(Cc2ccccc2)c1=O)NC1CCN(Cc2ccccc2)CC1	-4.3	1.3	-0.5	-4.5	0.8	-10.7
CCOc1ccc(N/C=C/C(=O)c2ccc(OC)cc2)c([N+](=O)[O-])c1	6.7	-0.3	-7.1	5.8	91.2*	21.9
Cc1cc(C)c(C2=Nn3c(C)nnc3SC2C)cc1C (configuration not stated)	0.0	-0.2	i	5.1	2.8	33.1

Source: PubChem
